Measurements reported in the supplement of paper PMC12669032.
A number with no mark means an inactive call.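 Rule for the calls: active = AUC reduced over 20% with Padj below 0.05 in at least 2 of 3 replicates; inactive = otherwise.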

Key:
[1] = system: Roseburia intestinalis; test: growth AUC relative to DMSO control (median of replicates) (fraction); higher = more growth (less inhibition), active = hit call of the paper; conditions: 20 µM; 24 h
In short: (§1)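 Gut bacterial monocultures were grown anaerobically at 37 °C in mGAM, starting at OD600 0.05, with 20 µM compound (1% DMSO) in round-bottom 96-well plates under pierced gas-permeable seals. OD600 was read hourly for 24 h. Area under the growth curve (minimum OD set to 0) was normalised to the plate median of DMSO controls, or to row and column medians on the industrial chemical plate. The value is the median of three biological replicates grown on separate days.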

[2] = system: Streptococcus salivarius; test: as above; conditions: 20 µM; 24 h
In short: as §1

Structure (SMILES) | growth AUC [1] | growth AUC [2]
O=C(O)c1cccc2nnsc12 | 0.989 | 1.01
CCCOc1nc2ccc(I)cc2c(=O)n1CCC | 0.942 | 0.994
COC(=O)C(C)Oc1ccc(Cl)cc1Cl (stereo not drawn) | 0.979 | 0.991
CCNc1nc(N)[nH]c(=O)n1 | 1.06 | 0.978
O=C=NC1CCC(CC2CCC(N=C=O)CC2)CC1 (stereo not drawn) | 1.06 | 1.01
CC(C)NS(=O)(=O)NC(=O)c1cc(NC(N)=O)c(F)cc1Cl | 0.981 | 0.887
NC(=O)c1nn(-c2c(Cl)cc(C(F)(F)F)cc2Cl)c(N)c1S(=O)C(F)(F)F (stereo not drawn) | 0.992 | 0.977
COc1cc(OC)nc(NC(=O)NS(=O)(=O)Nc2ccccc2C(=O)N(C)C)n1 | 0.981 | 0.99
COC1CCC2(CC1)NC(=O)C(O)(c1cc(C)ccc1C)C2=O (stereo not drawn) | 1.01 | 1.01
CC(C)(NC(=O)C(Br)C(C)(C)C)c1ccccc1 (stereo not drawn) | 0.964 | 0.96
CC1COc2ccccc2N1C(=O)C(Cl)Cl (stereo not drawn) | 0.92 | 0.944
CCOC(=O)Cn1c(=O)sc2cccc(Cl)c21 | 0.968 | 0.961
CCc1cccc(C)c1NC(C)C(=O)O (racemic) | 1.04 | 1.02
CCc1ccc(C(c2ccc(CC)cc2)C(Cl)Cl)cc1 | 1 | 0.963
